Screening results from PubChem.
GPT2 inhibitor: Primary qHTS assay for inhibitors of Glutamate pyruvate transaminase 2 (GPT2); AID 1671188, 2021; Potency, µM (doses to about 57.7 µM), usual class: inhibitors; Alanine aminotransferase 2 (Homo sapiens), Q8TD30; Recombinant GPT2, coupled pyruvate oxidase/HRP Amplex Red fluorescence; hit rate 0.25% among 100,000; also: nearly all actives have a fitted effect of over 60% in size
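Fluorescence of coupled pyruvate oxidase/HRP/Amplex Red system (50uM Amplex, 30 min, dark) reports pyruvate formed by GPT2. Enzyme reaction: 10ng/uL GPT2, 2mM L-alanine, 250uM a-KG, 30 min room temperature, pH 7.5; 50uM AOA control.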
NIH3T3 tox: Cytotoxic Profiling in NIH 3T3 Cell Line of Diverse Libraries Using Quantitative High-Throughput Screening; Potency, µM (series often up to 96.7 µM), usual class: inhibitors; NIH 3T3 viability, CellTiter-Glo ATP luminescence, 48-72 h; hit rate 4.3% among 94,000; AID 1345082, 2018; also: nearly all actives have a fitted effect of over 55% in size
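Mouse fibroblast NIH 3T3 cells, 400 per well, received compound via pintool and were incubated for 48 or 72 hr prior to CellTiter-Glo ATP luminescence measurement.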
FLuc inh: Firefly luciferase inhibition profiling of diverse chemical library using quantitative high-throughput screening | hit rate 2.5% among 76,000 | purified P. pyralis luciferase, luminescence, biochemical | Potency, µM (top dose mostly 115 µM), most hits filed as inhibitors | Luciferin 4-monooxygenase (Photinus pyralis), P08659; also: nearly all actives have a fitted effect of over 65% in size
Target sequence (P08659 whole entry, looked up): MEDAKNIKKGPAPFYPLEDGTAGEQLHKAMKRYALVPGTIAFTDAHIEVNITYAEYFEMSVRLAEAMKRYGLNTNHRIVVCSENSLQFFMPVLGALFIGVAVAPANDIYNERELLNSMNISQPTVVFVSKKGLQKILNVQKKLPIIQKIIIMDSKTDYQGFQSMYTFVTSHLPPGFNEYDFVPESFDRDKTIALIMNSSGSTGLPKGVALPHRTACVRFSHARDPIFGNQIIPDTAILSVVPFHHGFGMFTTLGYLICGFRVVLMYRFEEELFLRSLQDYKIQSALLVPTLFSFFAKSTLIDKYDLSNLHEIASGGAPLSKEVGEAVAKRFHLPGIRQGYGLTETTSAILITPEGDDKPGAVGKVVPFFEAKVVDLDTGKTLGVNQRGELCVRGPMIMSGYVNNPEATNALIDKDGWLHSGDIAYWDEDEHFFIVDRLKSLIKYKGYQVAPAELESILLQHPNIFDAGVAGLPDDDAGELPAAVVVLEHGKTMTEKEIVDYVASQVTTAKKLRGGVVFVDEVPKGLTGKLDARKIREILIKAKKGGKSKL
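Luminescence read by CCD imaging after purified firefly luciferase (10nM final) was added to substrate buffer holding 10uM D-luciferin and 10uM ATP, pH 7.5, pre-dosed with compound.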
HEK293 tox: Cytotoxic Profiling in HEK 293 Cell Line of Diverse Libraries Using Quantitative High-Throughput Screening | hit rate 6.6% among 94,000 | Potency, µM (highest dose often 115 µM), most hits filed as inhibitors | HEK 293 viability, ATP luminescence (CellTiter-Glo), 48-72 h | AID 1345083, 2018; also: nearly all actives have a fitted effect of over 60% in size
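Pintool-delivered compounds were incubated with HEK 293 cells (250 cells/well) at 37 degree Celsius for 48 or 72 hr. ATP-dependent luminescence (CellTiter-Glo) then reported remaining viable cells.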
NPR1 antag: Natriuretic polypeptide receptor (hNpr1) antagonism - Primary qHTS. HEK293 hNpr1 GloSensor cGMP, ANP-stimulated luminescence. Atrial natriuretic peptide receptor 1 (Homo sapiens), P16066. AID 1347048, 2019. Potency, µM (series often up to 46.3 µM), actives largely listed as inhibitors. hit rate 1.6% among 76,000; calls by dose curve; also: nearly all actives have a fitted effect of over 60% in size
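Compound pre-incubated 30 min at room temperature on GloSensor-loaded HEK293 cells stably carrying hNpr1 and the pGS-40F cGMP biosensor. Stimulation uses hNppA at 0.1 nM final; luminescence is taken at baseline and 20 min post-agonist.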
Large screens that a line does not name were inactive; ! = not confirmed by another sample. The list is not random: actives were taken first. Their share in the collection is about 10%. Unless noted, calls follow the shape of the dose curve; as a rule, active = well fitted curve in the direction sought with a large enough effect; inconclusive = small, poorly fitted or top-dose-only effect, or another doubt; inactive = no such curve, though single readings can be large; an effect the other way counts as inactive or inconclusive.

COc1cccc(Nc2ncc3c(n2)C(C)(C(=O)Nc2nc(C)cs2)CC3)c1 (configuration not stated)	NIH3T3 tox inconclusive, HEK293 tox 50µM
Cc1ccc(C(=O)N(CC(C)C)CC2CN(C(=O)Nc3cccc(Cl)c3)CCO2)cc1 (configuration not stated)	NIH3T3 tox inconclusive, HEK293 tox 39.8µM
COCC(=O)N[C@H]1CC[C@]2(C)CC[C@@H]3[C@H](OC(=O)[C@H]3C)[C@H]2[C@@H]1C	none
O=C(NCc1ccc(Cl)cc1)c1c[nH]c2ncccc12	NIH3T3 tox inconclusive, FLuc inh 28µM, HEK293 tox inconclusive
COc1ccc(C(=O)NC2CCN(c3cc(-c4ccc(OC)cc4)[nH]n3)C2)cc1 (configuration not stated)	none
Cc1ccc(-c2cc(C(=O)NCC(F)F)nn3cnnc23)cc1	none (no result: FLuc inh, NPR1 antag)
CCOC(=O)[C@@H]1[C@@H](O)C(=O)N(C)C12CCN(C(=O)c1cccc(C#N)c1)CC2	NIH3T3 tox inconclusive (no result: GPT2 inhibitor, FLuc inh, NPR1 antag)
O=C1CCN(C(=O)c2ccco2)CCCC(c2nc(-c3ccccc3)no2)CCN1 (configuration not stated)	FLuc inh 28µM
Cc1ccccc1-c1nc(Cn2ccnc2C(C)C)c(C)o1	NIH3T3 tox inconclusive, HEK293 tox 28.2µM, NPR1 antag inconclusive
COc1ccc(C)cc1-c1cn(C)c(=O)n2cc(COc3ccc(Cl)cc3)nc12	NIH3T3 tox inconclusive, HEK293 tox inconclusive
Cn1cccc1C(=O)N1CC(Oc2cccc(-c3nc(-c4ccccc4)no3)c2)C1	NIH3T3 tox inconclusive, FLuc inh inconclusive, HEK293 tox 45µM
Cc1ccc(S(=O)(=O)N2CCCC(Cn3c(C)nc4cccnc43)C2)cc1 (configuration not stated)	NIH3T3 tox inconclusive, HEK293 tox inconclusive
O=S(=O)(c1ccccc1)N1CCN(c2cc(C3CC(O)C3)ncn2)CC1 (configuration not stated)	NIH3T3 tox inconclusive, HEK293 tox 40µM!
Cc1cccc(CN2CCNc3cc(-c4ccnc(C)c4)ncc3C2)c1	NIH3T3 tox inconclusive, FLuc inh inconclusive, HEK293 tox 40µM
O=C1c2c(nc(CNCc3ccc4c(c3)OCO4)n2Cc2ccccc2)NCCN1CCOc1ccccc1	NIH3T3 tox 40µM, HEK293 tox inconclusive
O=C1N(Cc2ccccn2)C[C@H]2CN(Cc3ccc(C(F)(F)F)cc3)CCN12	NIH3T3 tox inconclusive, HEK293 tox inconclusive, NPR1 antag inconclusive
COc1ccc(NC(=O)[C@@H]2C[C@@H](c3cccc(C(F)(F)F)c3)N(C)C2)cc1	NIH3T3 tox inconclusive, HEK293 tox inconclusive
O=C(N[C@H]1CCN2C(=O)c3cc(-c4ccsc4)ccc3NC(=O)[C@H]12)c1cccc(F)c1	GPT2 inhibitor inconclusive
CCc1cccc(NC(=O)CC2CCCN(c3cnn(CC4CC4)c(=O)c3)C2)c1 (configuration not stated)	NIH3T3 tox 40µM, HEK293 tox inconclusive
O=C(CCC1CCCN(S(=O)(=O)c2ccccc2)C1)NCC1CCCCC1 (configuration not stated)	NIH3T3 tox inconclusive, HEK293 tox inconclusive, NPR1 antag inconclusive
COc1ccc(CCC(=O)N2CCC(Oc3ccc(-c4noc(C)n4)cc3)C2)cc1 (configuration not stated)	FLuc inh 40µM, HEK293 tox inconclusive
CCc1ccccc1OCC(=O)c1ccc2c(c1)N(CC(=O)Nc1ccc(F)cc1)C(=O)CO2	NIH3T3 tox 32µM, HEK293 tox 40µM
Fc1ccc2c(c1)nc1n2[C@@H](CNCc2ccccn2)COC1	NIH3T3 tox inconclusive, HEK293 tox inconclusive
COc1cccc(NC(=O)c2ccc3c(c2)NC(C)(COc2cccnc2)CO3)c1 (configuration not stated)	NIH3T3 tox inconclusive, FLuc inh inconclusive, HEK293 tox 50µM, NPR1 antag 22µM
COCCN1C(=O)c2ccccc2C(C(=O)Nc2nc(C)cs2)C12CCCC2 (configuration not stated)	none
Cc1cc(-c2cc(-c3ccccn3)nc3c(C)noc23)ccn1	NIH3T3 tox inconclusive, HEK293 tox inconclusive
O=C(c1ccc(Oc2ccccc2)cc1)N1CCNc2cnc(Nc3cccc(C(F)(F)F)c3)nc2C1	NIH3T3 tox 25µM, HEK293 tox 22µM, NPR1 antag inconclusive
CCCc1ccccc1OCC(=O)c1ccc2c(c1)N(CC(=O)NCC1CC1)C(=O)CO2	GPT2 inhibitor inconclusive
O=C(Cc1c[nH]c2ncc(-c3cccnc3)cc12)Nc1ccccc1	NIH3T3 tox 25.1µM, HEK293 tox inconclusive
CN(C)C[C@@H]1CN(Cc2ccncc2)C[C@H]1NC(=O)c1ccc(Cl)cc1	NIH3T3 tox inconclusive, HEK293 tox 40µM
COc1ccc(-c2cc(N3CCCC(NC(=O)c4cccc(N(C)C)c4)C3)n[nH]2)cc1 (configuration not stated)	GPT2 inhibitor inconclusive, NIH3T3 tox inconclusive, FLuc inh 16µM, HEK293 tox inconclusive
COc1ccccc1C(=O)N1CCN(c2nccc(Nc3ccccc3Cl)n2)CC1	NIH3T3 tox 28µM, HEK293 tox inconclusive (no result: FLuc inh, NPR1 antag)
COCc1cc(NCc2cccnc2Oc2cccc(C(F)(F)F)c2)ncn1	HEK293 tox 50.1µM
O=C(NC(C(=O)N1CCCC1)C1CCN(C(=O)c2cccc(F)c2)CC1)c1ccccc1 (configuration not stated)	none
COc1cccc(CC(=O)N2CCCC(c3nc(-c4ccccc4)no3)CCNC(=O)CC2)c1 (configuration not stated)	FLuc inh inconclusive
CC(C)CNC(=O)c1cccc2c1CCN2C(=O)c1ccc(F)cc1	HEK293 tox inconclusive
COc1ccc(-c2cn(C)c(=O)n3cc(COc4ccc(Cl)cc4)nc23)c(C)c1	NIH3T3 tox 10µM, HEK293 tox inconclusive
COc1ccc(NC(=O)c2ccc3c(c2)NC(C)(COc2ccccc2)CO3)cn1 (configuration not stated)	NIH3T3 tox inconclusive, HEK293 tox inconclusive, NPR1 antag inconclusive
COc1ccc(NC(=O)Cc2c[nH]c3ncc(-c4ccccc4)cc23)cc1OC	NIH3T3 tox inconclusive, HEK293 tox 89.1µM, NPR1 antag inconclusive
Cc1ccccc1CNC[C@H]1Cn2c(-c3ccccc3)cnc2CO1	NIH3T3 tox inconclusive, HEK293 tox 112µM
Cc1ccc(C)c(C(=O)N[C@@H]2CN(Cc3ccccn3)C[C@H]2CN(C)C)c1	HEK293 tox 79µM
CNC(=O)CNC(=O)c1cccc(-c2ccc(C(F)(F)F)cc2)c1	NIH3T3 tox inconclusive, HEK293 tox inconclusive (no result: FLuc inh, NPR1 antag)
O=C(N1CCC[C@H]1c1nc(-c2ccccc2Cl)no1)C1(c2ccccc2)CC1	NIH3T3 tox inconclusive, FLuc inh 22µM, HEK293 tox inconclusive
COc1ccccc1-c1cnc(NC(=O)c2cccnc2)c2c1CCO2	NIH3T3 tox inconclusive
